# “And” between values parts separate entries of the source, which are not always exact repeats. Equal entries are not always repeated. Results filed as inconclusive are left out. The source made the active and inactive calls. Unless noted, calls come from the whole dose curve; as a rule, active = well fitted curve in the direction sought with a large enough effect; inconclusive = small, poorly fitted or top-dose-only effect, or another doubt; inactive = no such curve, though single readings can be large; an effect the other way counts as inactive or inconclusive.
# Tests used:
# [1] = qHTS Assay for Identifying Gametocytocidal Compounds (AID 743244);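 note: % is set by controls: 0 for no effect and ±100 for the full control effect; actives lower the fluorescent signal which means gametocytes are killed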; conditions: P. falciparum 3D7 stage III-V gametocytes, alamarBlue, 72 h; max response: stronger effect = lower value
# In short: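 P. falciparum 3D7 stage III–V gametocytes (20,000 cells/well) were exposed to compounds for 72 h at 37 °C, 5% CO2. AlamarBlue was then added for 24 h; decreased resorufin fluorescence (Ex 525/Em 598 nm) indicated loss of viability.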
# [2] = qHTS assay for cell viability of HEK293 cells (AID 743288); conditions: ATP luminescence (CellTiter-Glo), 18 h, stronger effect = lower value; note: % is set by controls: 0 for no effect and ±100 for the full control effect; nearly all actives have a fitted effect of over 50% in size
# In short: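 Viable-cell counts were inferred from luciferase-based ATP content in HEK293 cells seeded at 2,000/well, pre-incubated ≥5 h, then dosed with DMSO-solubilised compounds for 18 h at 37 C.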
# [3] = qHTS assay for cell viability of the p53RE-bla HCT-116 cell line (AID 743292); conditions: p53RE-bla HCT-116 viability, ATP luminescence, 16 h; series mostly up to 95 µM; note: % is set by controls: 0 for no effect and ±100 for the full control effect; nearly all actives have a fitted effect of over 55% in size
# In short: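 CellSensor p53RE-bla HCT-116 cells (4,000/well) pre-incubated 5 h at 37 C, then exposed to compounds in DMSO for 16 h at 37 C. Viability read as ATP content by CellTiter-Glo luminescence after 30 min at room temperature.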
# [4] = P-glycoprotein substrates identified in KB-8-5-11 adenocarcinoma cell line, qHTS therapeutic library screen (AID 1346987); conditions: KB-8-5-11 (P-gp overexpressing) viability, CellTiter-Glo, 72 h; series mostly up to 44.5 µM; note: % is set by controls: 0 for no effect and ±100 for the full control effect; nearly all actives have a fitted effect of over 65% in size
# In short: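 Compounds are pinned in dose-response onto KB-8-5-11 cells (500 cells/well, colchicine-free medium) and left 72 h at 37 degree C. CellTiter-Glo luminescence then yields AC50 values.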
# [5] = qHTS profiling of the MIPE4 collection as inhibitors of Plasmodium falciparum (3D7) proliferation (AID 743344; call rule not given here;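 note: scaled between DMSO vehicle wells and 0.29 µM artemisinin as full inhibition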); conditions: P. falciparum 3D7 in erythrocytes, SYBR Green DNA fluorescence, 72 h; at 28.5 µM (top of the series)
# In short: (§1)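 Parasite DNA was quantified by SYBR Green I fluorescence (ex 485, em 535 nm) after overnight lysis in saponin/Triton buffer at room temperature. Cultures at 0.3% parasitemia and 2.5% hematocrit were first exposed to compound for 72 h at 37 C; signals were normalised to artemisinin (0.29 uM) and vehicle wells.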
# [6] = qHTS profiling of the MIPE4 collection as inhibitors of Plasmodium falciparum (DD2) proliferation (AID 743345; call rule not given here); conditions: P. falciparum Dd2 in erythrocytes, SYBR Green DNA, 72 h; at 28.5 µM (top of the series)
# In short: as §1
# [7] = qHTS profiling of the MIPE4 collection as inhibitors of Plasmodium falciparum (DD2) proliferation (Rep 2) (AID 743346; call rule not given here); conditions: P. falciparum Dd2 in erythrocytes, SYBR Green DNA, 72 h; at 28.5 µM (top of the series)
# In short: as §1
# [8] = qHTS profiling of the MIPE4 collection as inhibitors of Plasmodium falciparum (HB3) proliferation (AID 743347; call rule not given here;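 note: plate controls were DMSO vehicle wells for no effect and artemisinin wells for full effect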); conditions: P. falciparum HB3 in erythrocytes, SYBR Green DNA, 72 h; at 28.5 µM (top of the series)
# In short: as §1
smiles,measurement,setting,value
C=Cc1ccccc1,max response,[1],5.81% (inactive)
same,max response,[2],4.36% (inactive) and 2.49% (inactive)
same,outcome,[3],inactive
same,Potency,[4],inactive
CC(=O)NC[C@H]1CN(c2ccc(N3CCSCC3)c(F)c2)C(=O)O1,"parasite growth, % of DMSO control",[5],91.5%
same,"parasite growth remaining, % of DMSO control (lower = more inhibition)",[6],103%
same,"parasite growth, % of control (lower = inhibition)",[7],186%
same,"growth, % of control",[8],110%
CCOC(=O)[C@H](CCc1ccccc1)N[C@@H](C)C(=O)N1CC2(C[C@H]1C(=O)O)SCCS2,max response,[1],8.21% (inactive)
Cc1cc(-n2c(=O)[nH]c(=O)n(C)c2=O)ccc1Oc1ccc(S(=O)(=O)C(F)(F)F)cc1,max response,[1],-1.23% (inactive)
CN(C)Cc1ccccc1,max response,[1],9.16% (inactive)
same,max response,[2],0.0798% (inactive)
same,outcome,[3],inactive
same,Potency,[4],inactive
CCCCCCCCCC(=O)O,max response,[1],10.1% (inactive)
same,max response,[2],-4.02% (inactive) and 2.71% (inactive)
same,outcome,[3],inactive
same,Potency,[4],inactive
COc1ccc(C(=O)Nc2ccccc2CCC2CCCCN2C)cc1 (stereo unspecified),max response,[1],14.2% (inactive)
COC(=O)C1=C(C)NC(C)=C(C(=O)O[C@H]2CCN(Cc3ccccc3)C2)[C@H]1c1cccc([N+](=O)[O-])c1,max response,[1],22.4% (inactive)
O=S(O)CNc1ccc(S(=O)(=O)c2ccc(NCS(=O)O)cc2)cc1,max response,[1],-0.921% (inactive)
CCCCCCCC(=O)CC[C@@H]1[C@@H](C/C=C\CCCC(=O)OC(C)C)[C@@H](O)C[C@H]1O,max response,[1],0.0052% (inactive)
Cc1[nH]cnc1C[C@H]1CCc2c(C)c3ccccc3n2C1=O,max response,[1],6.9% (inactive)
CC(CC(c1ccccc1)c1ccccc1)NC(C)(C)C (stereo unspecified),max response,[1],-8.24% (inactive)
CN(C)CCOc1ccccc1Cc1ccccc1 (tested in a mixture with another compound),max response,[1],6.62% (inactive)
COC(C)=O,max response,[1],1.99% (inactive)
same,max response,[2],-4.96% (inactive)
same,outcome,[3],inactive
same,Potency,[4],inactive
NCCC(=O)[N-][C@@H](Cc1cnc[nH]1)C(=O)O.[Zn],max response,[1],14.2% (inactive)
CC(=O)O[C@H]1CC[C@@]2(C)C(=CC[C@@H]3[C@@H]2CC[C@]2(C)C(c4cccnc4)=CC[C@@H]32)C1,max response,[1],-2.25% (inactive)

# Source: PubChem BioAssay (NCATS)
